This passage reports outcome and Potency results from PubChem BioAssay (Tox21).

Results filed as inconclusive are left out. A call without a number means that no potency is given here. Calls of active or inactive are those of the source. Unless noted, calls follow the shape of the dose curve; as a rule, active = well fitted activation curve with a large enough effect in the repeat runs; inconclusive = weak or mixed curves; inactive = flat fitted curve, though single readings scatter.

Sequence of Androgen receptor (Homo sapiens) (P10275 whole entry, looked up): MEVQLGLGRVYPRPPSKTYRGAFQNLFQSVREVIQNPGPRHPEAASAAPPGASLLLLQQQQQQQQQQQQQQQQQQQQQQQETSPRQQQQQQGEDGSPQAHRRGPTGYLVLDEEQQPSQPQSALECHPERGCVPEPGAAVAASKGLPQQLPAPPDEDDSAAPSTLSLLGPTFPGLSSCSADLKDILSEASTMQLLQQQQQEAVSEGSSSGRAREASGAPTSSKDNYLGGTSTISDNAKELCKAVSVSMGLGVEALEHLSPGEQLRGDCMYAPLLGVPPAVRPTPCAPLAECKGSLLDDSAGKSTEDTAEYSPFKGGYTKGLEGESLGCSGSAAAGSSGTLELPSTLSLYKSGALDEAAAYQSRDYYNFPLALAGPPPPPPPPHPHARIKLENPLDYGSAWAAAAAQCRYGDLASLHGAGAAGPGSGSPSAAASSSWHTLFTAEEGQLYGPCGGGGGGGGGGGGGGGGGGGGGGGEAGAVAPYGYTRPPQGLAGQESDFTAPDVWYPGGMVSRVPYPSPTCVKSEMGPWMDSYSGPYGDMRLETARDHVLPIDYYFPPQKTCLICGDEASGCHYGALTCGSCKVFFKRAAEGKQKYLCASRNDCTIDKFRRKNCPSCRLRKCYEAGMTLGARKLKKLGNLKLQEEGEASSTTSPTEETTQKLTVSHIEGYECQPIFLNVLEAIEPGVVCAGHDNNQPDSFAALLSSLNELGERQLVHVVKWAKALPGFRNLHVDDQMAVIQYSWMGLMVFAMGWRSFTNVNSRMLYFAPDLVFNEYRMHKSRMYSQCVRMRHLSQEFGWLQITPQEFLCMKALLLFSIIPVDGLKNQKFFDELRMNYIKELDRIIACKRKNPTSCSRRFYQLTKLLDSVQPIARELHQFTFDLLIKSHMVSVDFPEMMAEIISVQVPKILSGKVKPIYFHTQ

The first test has as its target Androgen receptor (Homo sapiens) (UniProt P10275). Nature of the test: qHTS assay to identify small molecule antagonists of the androgen receptor (AR) signaling pathway (AID 743035; active = well fitted inhibition curve with a large enough effect in the signal ratio in the repeat runs, not every such curve was filed as active; the % refers to the signal ratio). The conditions noted are these: HEK293 AR-UAS-bla, R1881-stimulated, beta-lactamase FRET, 16 h; series mostly up to 58.5 µM. A digest of the protocol: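 Fluorescence from a beta-lactamase FRET substrate (LiveBLAzer B/G, 2 h, room temperature) measured inhibition of R1881-stimulated signaling in GeneBLAzer AR-UAS-bla HEK293 cells exposed to compound for 16 h at 37C.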
For the molecule `CC(=O)CC(C)C`, the outcome was inactive.
Same read-out and setting: then `O=C1CC2CC1C1CCCC21` (stereo unspecified), with “inactive”; and `CCn1ccnc1CC1COc2ccccc2O1` (stereo unspecified), with “inactive”.
Still for that read-out and setting: next, `CN1CC(=O)NC1=N`: “inactive”.
On the same count and under the same terms, next, `CCOc1ccc(C(=O)OCCN(CC)CC)cc1`: “inactive”; `NS(=O)(=O)c1ccc(C(=O)O)cc1`: “inactive”.

Another test has the same target. Nature of the test: qHTS assay to identify small molecule agonists of the androgen receptor (AR) signaling pathway (AID 743036; active = well fitted activation curve with a large enough effect in the signal ratio in the repeat runs, with a control signal flat, not every such curve was filed as active; the % refers to the signal ratio). Particulars: HEK293 AR-UAS-bla GripTite, beta-lactamase FRET ratio, 16 h; series mostly up to 62.4 µM. A digest of the protocol: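 HEK293 cells stably carrying a UAS-driven beta-lactamase reporter (GeneBLAzer AR-UAS-bla-GripTite) were plated at 2,000 cells/well, rested 4 h at 37C, then exposed to compounds in DMSO for 16 h. LiveBLAzer B/G FRET substrate was added for 2 h at room temperature; fluorescence read.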
Turning to `CC(=O)CC(C)C`, the outcome was inactive.
Still for that read-out and setting: next, `O=C1CC2CC1C1CCCC21` (stereo unspecified): “inactive”; `CCn1ccnc1CC1COc2ccccc2O1` (stereo unspecified): “inactive”; `CCOc1ccc(C(=O)OCCN(CC)CC)cc1`: “inactive”.
Same read-out and setting: next, `NS(=O)(=O)c1ccc(C(=O)O)cc1`: “inactive”; `COC(=O)[C@@H](N)Cc1ccc(O)c(O)c1`: “inactive”.

A further test shares this target. Kind of test: qHTS assay to identify small molecule agonists of the androgen receptor (AR) signaling pathway using the MDA cell line (AID 743040; also: nearly all actives have a fitted effect of over 20% in size; also: potency is read from the fitted curve at half-maximal effect). Particulars: MDA-kb2 AR-luc cells, MMTV luciferase, 16 h; series mostly up to 70.3 µM. A digest of the protocol:
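Luminescence from ONE-Glo, read after 30 min at room temperature, reflects MMTV-driven luciferase in MDA-kb2 cells (AR- and GR-responsive). Treatment lasted 16 h at 37C, 0% CO2.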
Background: In qHTS, concentration-response curves come from the screen itself.
As to `CC(=O)CC(C)C`, the Potency result was “inactive”.
In the case of `O=C1CC2CC1C1CCCC21` (stereo unspecified), the Potency is 54.5 µM (active).
With `CCn1ccnc1CC1COc2ccccc2O1` (stereo unspecified), the Potency entry was “inactive”.
Still for that read-out and setting: then `C=C(C)CS(=O)(=O)O`, with “inactive”.
On the same count and under the same terms, then `CN1CC(=O)NC1=N`, with “inactive”; and `CCOc1ccc(C(=O)OCCN(CC)CC)cc1`, with “inactive”.
On the same count and under the same terms, next, `CN1CCN(c2cc3c(cc2F)c(=O)c(C(=O)O)cn3-c2ccc(F)cc2)CC1`: 26.6 µM (active).
With `NS(=O)(=O)c1ccc(C(=O)O)cc1`, the Potency result was “inactive”.
Still for that read-out and setting: then `COC(=O)[C@@H](N)Cc1ccc(O)c(O)c1`, with “inactive”.
